Screening data deposited in PubChem BioAssay by National Center for Advancing Translational Sciences (NCATS).
An excerpt weighted towards active compounds, which were near 10% of everything screened.
aGal spleen mod = alpha-galactosidase A (human) modulation; human spleen homogenate, 4MU-alpha-Gal fluorescence, 40 min; P06280; actives 0.008% (n = 240,000); Potency, µM (highest dose often 80 µM), for inactives: top-dose activity change, negative = inhibition, actives largely listed as inhibitors;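 also: potency is read from the fitted curve at half-maximal effect; 0% = enzyme with vehicle and -100% = no enzyme basal signal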
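Spleen homogenate 1 ug + cpd (titration) + 4-MU-alpha-D-galactopyranoside 1 mM; 37C 40 min; 50 mM citrate/phosphate pH 5.0, 0.01% Tween-20; stop pH 10; fluorescence 365/440; AC50 via Hill.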
ALDH1A1 inh = ALDH1A1 (human) enzyme inhibition; actives 7.3% (n = 220,000); P00352; AID 1030; Purified ALDH1A1, NADH fluorescence, propionaldehyde substrate; Potency, µM (doses to about 75.3 µM), for inactives: at the top dose activity, negative = inhibition, usual class: inhibitors; active = well fitted inhibition curve with a large enough effect, not every such curve was filed as active; inconclusive = small, poorly fitted or top-dose-only effect, or another doubt; inactive = no such curve, though single readings can be large or run the other way;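 also: potency is read from the fitted curve at half-maximal effect; plate controls were no enzyme wells and a reference inhibitor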
HPGD inh = HPGD (human) dehydrogenase inhibition | P15428 | purified HPGD, NADH fluorescence kinetic, PGE2 substrate | Potency, µM, inactives show at the highest dose activity change, negative = inhibition, usual class: inhibitors | actives 4.3% (n = 150,000); active = well fitted inhibition curve with a large enough effect, not every such curve was filed as active; inconclusive = small, poorly fitted or top-dose-only effect, or another doubt; inactive = no such curve, though single readings can be large or run the other way; also: potency is read from the fitted curve at half-maximal effect
Target sequence (P15428 whole entry, looked up): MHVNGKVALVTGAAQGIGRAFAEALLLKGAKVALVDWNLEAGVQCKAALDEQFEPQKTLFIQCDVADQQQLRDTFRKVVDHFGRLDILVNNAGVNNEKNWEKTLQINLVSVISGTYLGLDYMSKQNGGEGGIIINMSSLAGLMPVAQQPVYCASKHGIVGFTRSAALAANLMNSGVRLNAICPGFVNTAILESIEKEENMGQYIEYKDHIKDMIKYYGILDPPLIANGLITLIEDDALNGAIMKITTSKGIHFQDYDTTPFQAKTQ
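NADH formation kinetics: reaction with 30 uM PGE2 and 1 mM NAD+ (final), 20 nM enzyme, Tris-HCl pH 8 with Tween 20, after 15 min compound preincubation at room temperature. Fluorescence change, last versus first of five reads.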
ALOX12 inhib = inhibitors of human 12-lipoxygenase (ALOX12). purified 12-hLO, xylenol orange hydroperoxide absorbance. Potency, µM (doses to about 57.1 µM), inactives show top-dose activity change, negative = inhibition, usual class: inhibitors. actives 0.12% (n = 150,000); also: potency is read from the fitted curve at half-maximal effect; nearly all actives have a fitted effect of over 55% in size
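Lipoxygenase turnover measured by absorbance at 573 and 405 nm after Fe-XO development. Human 12hLO 150 nM, arachidonate 40 uM, pH 7.0 Hepes buffer with detergent; 15 min compound preincubation, 30 min reaction.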
PNC assembly inh = inhibitors of perinucleolar compartment assembly; PC3M PTB-GFP, PNC prevalence imaging, 16 h; stronger effect = lower value; activity change (PNC), negative = inhibition, % at 10 µM; actives 3.1% (n = 140,000); AID 2417;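 active = readout at or below -70, meaning at least 70% loss of cells showing the perinucleolar compartment, a nuclear body marking cancer cells; inconclusive = readout between -30 and a set limit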;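 also: plate controls were DMSO wells for no effect and camptothecin positive control wells for full effect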
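Read-out is percentage of cells bearing a perinucleolar compartment, from automated 20x imaging of fixed, Hoechst-stained PC3M PTB-GFP cells. Cells were seeded 4 h, then exposed 16 h to compound (23 nl of library stock) in duplicate plates.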
GLA inh pH 4.5 = inhibitors of human alpha-galactosidase A at pH 4.5; activity change, negative = inhibition, % at 105 µM; 230,000 tested, under 10 active; AID 1467; purified enzyme, 4-MU-alpha-Gal fluorescence, pH 4.5;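 also: 0% = full activity with enzyme and -100% = basal without enzyme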
Target sequence (P06280 whole entry, looked up): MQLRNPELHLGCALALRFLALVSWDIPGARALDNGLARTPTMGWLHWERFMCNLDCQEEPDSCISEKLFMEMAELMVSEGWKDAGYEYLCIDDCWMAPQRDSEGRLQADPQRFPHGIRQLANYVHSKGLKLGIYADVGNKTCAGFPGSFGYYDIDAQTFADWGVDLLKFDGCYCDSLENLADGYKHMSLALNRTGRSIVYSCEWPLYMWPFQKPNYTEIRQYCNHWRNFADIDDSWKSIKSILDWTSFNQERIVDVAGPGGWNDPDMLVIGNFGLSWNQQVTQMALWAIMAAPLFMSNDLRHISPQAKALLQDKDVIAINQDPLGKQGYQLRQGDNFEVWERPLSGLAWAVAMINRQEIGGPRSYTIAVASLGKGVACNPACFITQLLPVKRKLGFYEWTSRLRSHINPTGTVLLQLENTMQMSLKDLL
* hit, by the source's call; ? = inconclusive; . = not tested or not shown; [ ] = another dose, or the depositor's remark. Unless noted, calls follow the shape of the dose curve; as a rule, active = well fitted curve in the direction sought with a large enough effect; inconclusive = small, poorly fitted or top-dose-only effect, or another doubt; inactive = no such curve, though single readings can be large; an effect the other way counts as inactive or inconclusive. Unless noted, % is scaled to controls: 0 for no effect and ±100 for the full control effect.

SMILES	aGal spleen mod	ALDH1A1 inh	HPGD inh	ALOX12 inhib	PNC assembly inh	GLA inh pH 4.5
O=C1CC(N2CCCCCC2)C(=O)N1c1ccc2c(c1)OCO2 (centres undefined)	5%	5µM*	-16%	-1%	36	-2
O=C(CCc1ccc(O)c(O)c1)NNC(=S)Nc1ccc(Br)cc1Cl	4%	25µM*	.	.	.	-2
COc1ccc(S(=O)(=O)NCCc2c(C)nn(C)c2Oc2ccccc2)cc1	-3%	0.63µM*	4%	-4%	-27	-3
O=C1c2cccc3c(O)ccc(c23)C(=O)N1Cc1ccco1	-3%	13µM*	.	.	.	4
CCOC(=O)Cc1csc(NC(=O)c2ccc(S(=O)(=O)N3CCOCC3)cc2)n1	3%	?	.	.	.	-3
O=C(NNC(=O)c1cc([N+](=O)[O-])ccc1Cl)c1cccs1	2%	25%	-9%	0%	?	2
Cc1ccc(-c2csc(=S)n2CC(=O)OCC(=O)NCc2ccco2)cc1	-7%	?	-10%	-6%	-29	0
O=C(NC(=S)NCCC1=CCCCC1)c1ccccc1Br	0%	7.1µM*	.	.	.	2
O=C1NC2(CCCCC2)C(=O)N1/N=C/c1ccccc1Br	-7%	4.5µM*	.	.	.	3
C(=N\Nc1nc2ccccc2[nH]1)/c1cccs1	16%	2.8µM*	.	?	4	-4
O=C(NCc1ccco1)c1cccs1	0%	?	25µM*	-12%	-3	-12
CC(C)COc1ccc(C(=O)NCc2ccco2)cc1	4%	?	16µM*	2%	?	0
Cc1cccn2c(CN3CCNC(=O)CC3)c(C(=O)N(C)CCc3ccccc3)nc12	4%	-1%	.	.	.	-1
CCCCN1C(=O)Nc2ccccc2S1=O (centres undefined)	0%	-7%	16µM*	2%	-87*	-7
CCOC(=O)CSc1nc(C)cc(C)c1C#N	-2%	25µM*	-9%	4%	30	5
CCOc1ccc(Cc2noc3c2C(=O)CC(C)(C)C3)cc1OCC	-2%	11µM*	.	.	.	0
CCN(CC)c1ccc(NC(=O)c2ccccc2)cc1S(=O)(=O)Nc1ccccc1OC	0%	1µM*	1.8µM*	-5%	?	2
O=C(/C=C/c1cccc(Cl)c1)NCCN1CCOCC1	-4%	1%	-3%	2%	-11	2
CCOC(=O)C1CCN(c2c(NCc3ccc(C(=O)NCCOC)cc3)c(=O)c2=O)CC1	3%	-12%	3.5µM*	-3%	4	-10
Cc1cccc2nc(CSc3nc4ccc([N+](=O)[O-])cc4[nH]3)c(Br)n12	8%	25µM*	?	-1%	-19	-9
CCn1c(SCC(=O)N2CCN(c3ccc(F)cc3)CC2)nc2ccccc2c1=O	12%	25µM*	-18%	2%	-15	-6
C/C(=N\NC(=O)CSCc1ccc([N+](=O)[O-])cc1)c1ccccc1O	4%	-7%	-18%	-11%	7	1
CC(=O)[C@H](CC(C)C)NC(=O)[C@@H](CC(C)C)NC(=O)[C@H](CC(C)C)NC(=O)OCc1ccccc1	17%	-1%	-2%	-2%	.	-1
Cn1nnnc1SCC(=O)N1c2ccccc2CCc2ccccc21	2%	-7%	4%	-6%	?	-13
COc1ccc(C(=O)NCc2nnc(SCC(=O)c3ccccc3)n2C)cc1	1%	0%	.	.	.	8
SMILES	aGal spleen mod	ALDH1A1 inh	HPGD inh	ALOX12 inhib	PNC assembly inh	GLA inh pH 4.5
Cc1cc(C)nc(S/C=C/C(=O)c2ccccc2F)n1	0%	.	.	.	.	11
Cc1nc(CCNS(=O)(=O)c2cccnc2)cs1	-15%	.	.	.	.	-10
COc1ccc2c(c1)-c1nc(/N=C/c3ccccc3O)sc1CC2	-14%	28µM*	-14%	-8%	23	7
COc1ccc(NS(=O)(=O)c2ccc(N3CCOCC3)c(NC(=O)c3ccc(OC)cc3)c2)cc1	-7%	9%	-6%	0%	?	-2
COc1cccc(/C=N/NC(=O)CN2CC(c3ccccc3)CC2=O)c1OC (centres undefined)	13%	?	?	4%	-27	-6
CCNC(=O)NC(=O)C(C)Sc1nc2cc(C(=O)OC)ccc2c(=O)n1-c1ccccc1 (centres undefined)	9%	22µM*	-7%	-5%	-19	0
CCCCNC(=O)Cn1cnc2sc(C(=O)OCC)c(C)c2c1=O	?	6%	-5%	-2%	1	7
Cc1nc2ccc(Cl)cn2c1C(=O)NN	-2%	2µM*	.	.	.	4
Cc1ccccc1CNC1CCCCC1	4%	6%	3%	-2%	?	-1
COc1cc(-c2nnc(-c3cc(OC)c(OC)c(OC)c3)o2)cc(OC)c1OC	-3%	?	?	4%	-100*	4
CC(C)[C@@H](CC(=O)N[C@@H]1CCNC[C@H]1C(=O)N[C@H](CC(=O)N[C@@H](CCC(=O)O)CC(=O)O)Cc1c[nH]c2ccccc12)NC(=O)C[C@H](Cc1c[nH]c2ccccc12)NC(=O)[C@@H]1CCCC[C@H]1N	-5%	-8%	-6%	1%	.	-25
CCOc1ccc(C(=O)N/N=C/c2ccccc2[N+](=O)[O-])cc1	-10%	-16%	-7%	1%	-15	5
CSc1nccc(Oc2ccc(C#N)cc2)n1	-6%	7%	-9%	-3%	-11	11
NC(=O)c1ccc[n+]([C@@H]2O[C@H](COP(=O)([O-])OP(=O)(O)OC[C@H]3O[C@@H](n4cnc5c(N)ncnc54)[C@@H](O)[C@@H]3O)[C@@H](O)[C@@H]2O)c1	-5%[29.1 µM]	5%[20.9 µM]	-5%	-1%[25.6 µM]	.	-3
O=C(NC(CO)c1ccccc1)c1ccco1 (centres undefined)	-5%	21%	-9%	-5%	-29	-10
COCc1cc(/C=N\NC(=O)Cc2ccc(OC)cc2)ccc1OC	0%	-8%	-4%	-1%	?	-12
Cc1cccc(C)c1OCC(=O)NCC1CCCO1 (centres undefined)	0%	?	.	.	.	-2
CCOC(=O)c1ccc(NC(=S)Nc2ccccc2)cc1	3%	?	-13%	-4%	-30	-1
O=C(Nc1ccccc1)c1ccccc1N=Cc1cccc(O)c1	4%	?	.	.	.	11
CC(=O)OC1C[C@]2(C)[C@@H](CC(O)C3[C@]4(C)CCC(O)C(C)[C@@H]4CC[C@]32C)/C1=C(/CCC=C(C)C)C(=O)O (some centres undefined)	3%	2%	-4%	2%	.	4
Cc1nn(CC(=O)NNC(=O)c2ccccc2F)c([N+](=O)[O-])c1Br	-23%	0%	.	.	.	1
